The supplement of paper PMC8728848
The full list was thinned out, with the strongest signals kept by preference.

Assays:
Assay in all cases: glycan array binding signal (z-score within array); higher = stronger binding
Conditions in all cases: glycan notation: IUPAC condensed, linker removed
[1] = target: Fuc(a1-2)Gal(b1-3)[Fuc(a1-4)]GlcNAc
Outline: (§1)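 The Consortium for Functional Glycomics database supplied 3228 glycan arrays, of which those lacking an available protein sequence were dropped. The binding signal, a within-array Z-score, was averaged across arrays of the same protein sequence and across linkers. Negative scores can be read as non-binding.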

[2] = target: Fuc(a1-2)Gal(b1-4)GlcNAc(b1-3)Gal(b1-4)GlcNAc
Outline: as §1

[3] = target: Fuc(a1-2)Gal6S(b1-4)GlcNAc
Outline: as §1

[4] = target: Fuc(a1-2)[Gal(a1-3)]Gal(b1-3)GlcNAc
Outline: as §1

[5] = target: Fuc(a1-2)[Gal(a1-3)]Gal(b1-4)Glc
Outline: as §1

[6] = target: Fuc(a1-2)[Gal(a1-3)]Gal(b1-4)GlcNAc
Outline: as §1

[7] = target: Fuc(a1-3)[Gal(b1-4)]Glc6S
Outline: as §1

[8] = target: Fuc(a1-3)[Gal(b1-4)]GlcNAc(b1-3)Gal(b1-3)[Fuc(a1-4)]GlcNAc
Outline: as §1

[9] = target: Fuc(a1-3)[Gal(b1-4)]GlcNAc(b1-4)Gal(b1-4)[Fuc(a1-3)]GlcNAc(b1-4)Gal(b1-4)[Fuc(a1-3)]GlcNAc
Outline: as §1

[10] = target: Gal(a1-3)Gal(b1-4)[Fuc(a1-3)]GalNAc
Outline: as §1

[11] = target: Gal(a1-3)[Gal(a1-4)]Gal(b1-4)GlcNAc
Outline: as §1

Gal(a1-4)Gal(b1-4)Gal = target: Gal(a1-4)Gal(b1-4)Gal
Outline: as §1

Gal(a1-4)Gal(b1-4)GalNAc = target: Gal(a1-4)Gal(b1-4)GalNAc
Outline: as §1

Gal(b1-3)Gal = target: Gal(b1-3)Gal
Outline: as §1

[12] = target: Gal(b1-3)[Fuc(a1-4)]GlcNAc(b1-3)Gal(b1-4)GlcNAc
Outline: as §1

[13] = target: Gal(b1-4)GlcNAc(b1-3)Gal(b1-4)GlcNAc
Outline: as §1

[14] = target: Gal3S(b1-3)[Fuc(a1-4)]GlcNAc
Outline: as §1

GalNAc(a1-3)GalNAc = target: GalNAc(a1-3)GalNAc
Outline: as §1

[15] = target: GlcNAc(b1-2)Man(a1-3)[GlcNAc(b1-2)Man(a1-6)]Man(b1-4)GlcNAc(b1-4)GlcNAc
Outline: as §1

GlcNAc(b1-3)Gal = target: GlcNAc(b1-3)Gal
Outline: as §1

GlcNAc(b1-3)GalNAc = target: GlcNAc(b1-3)GalNAc
Outline: as §1

GlcNAc(b1-6)GalNAc = target: GlcNAc(b1-6)GalNAc
Outline: as §1

Man(a1-2)Man(a1-3)Man = target: Man(a1-2)Man(a1-3)Man
Outline: as §1

[16] = target: Neu5Ac(a2-3)Gal(b1-4)GlcNAc(b1-3)Gal(b1-4)GlcNAc
Outline: as §1

[17] = target: Neu5Ac(a2-3)Gal(b1-4)[Fuc(a1-3)]GlcNAc(b1-3)Gal
Outline: as §1

[18] = target: Neu5Ac(a2-3)Gal(b1-4)[Fuc(a1-3)]GlcNAc(b1-3)Gal(b1-4)GlcNAc
Outline: as §1

[19] = target: Neu5Ac(a2-3)Gal6S(b1-4)GlcNAc
Outline: as §1

[20] = target: Neu5Ac(a2-8)Neu5Ac(a2-3)[GalNAc(b1-4)]Gal(b1-4)Glc
Outline: as §1

[21] = target: Neu5Gc(a2-6)Gal(b1-4)GlcNAc
Outline: as §1

B1: IDGF2 (Drosophila melanogaster), Q9V3D4 (protein)
chain: MKAWIWFTFVACLFAASTEAASNLVCYYDSSSYTREGLGKLLNPDLEIALQFCSHLVYGYAGLRGENLQAYSMNENLDIYKHQFSEVTSLKRKYPHLKVLLSVGGDHDIDPDHPNKYIDLLEGEKVRQIGFIRSAYDLVKTYGFDGLDLAYQFPKNKPRKVHGDLGLAWKSIKKLFTGDFIVDPHAALHKEQFTALVRDVKDSLRADGFLLSLTVLPNVNSTWYFDIPALNGLVDFVNLATFDFLTPARNPEEADYSAPIYHPDGSKDRLAHLNADFQVEYWLSQGFPSNKINLGVATYGNAWKLTKDSGLEGVPVVPETSGPAPEGFQSQKPGLLSYAEICGKLSNPQNQFLKGNESPLRRVSDPTKRFGGIAYRPVDGQITEGIWVSYDDPDSASNKAAYARVKNLGGVALFDLSYDDFRGQCSGDKYPILRAIKYRLHHHHHH
glycan array binding signal (z-score) [1]: -0.463
glycan array binding signal (z-score) [2]: -0.26
glycan array binding signal (z-score) [3]: -0.274
glycan array binding signal (z-score) [4]: 8.27
glycan array binding signal (z-score) [5]: 6.99
glycan array binding signal (z-score) [6]: 7.65
glycan array binding signal (z-score) [7]: 0.706
glycan array binding signal (z-score) [8]: 0.936
glycan array binding signal (z-score) [9]: -0.319
glycan array binding signal (z-score) [10]: -0.365
glycan array binding signal (z-score) [11]: -0.273
glycan array binding signal (z-score) (Gal(a1-4)Gal(b1-4)Gal): -0.196
glycan array binding signal (z-score) (Gal(a1-4)Gal(b1-4)GalNAc): -0.481
glycan array binding signal (z-score) (Gal(b1-3)Gal): 0.071
glycan array binding signal (z-score) [12]: 0.056
glycan array binding signal (z-score) [13]: -0.325
glycan array binding signal (z-score) [14]: 0.072
glycan array binding signal (z-score) (GalNAc(a1-3)GalNAc): -0.398
glycan array binding signal (z-score) [15]: -0.223
glycan array binding signal (z-score) (GlcNAc(b1-3)Gal): 0.066
glycan array binding signal (z-score) (GlcNAc(b1-3)GalNAc): 0.032
glycan array binding signal (z-score) (GlcNAc(b1-6)GalNAc): -0.197
glycan array binding signal (z-score) (Man(a1-2)Man(a1-3)Man): -0.128
glycan array binding signal (z-score) [16]: -0.3
glycan array binding signal (z-score) [17]: 0.239
glycan array binding signal (z-score) [18]: 0.148
glycan array binding signal (z-score) [19]: -0.073
glycan array binding signal (z-score) [20]: -0.271
glycan array binding signal (z-score) [21]: 0.622
